PubChem BioAssay (NCATS)
Records with an inconclusive call do not appear. A number with no mark means an inactive call. The call rests on the fitted dose curve; in most records, active means well fitted inhibition curve with a large enough effect; inconclusive means small, poorly fitted or top-dose-only effect; inactive means flat fitted curve, though single readings scatter.

Experiment: Drug repurposing screens with cells derived from glioblastoma tumor samples (AID 1345199); further: nearly all actives have a fitted effect of over 40% in size
Conditions: GBM patient neurospheres viability, ATP luminescence, 48 h; at 20 µM (top of the series); tumour line C
Method in brief: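 Primary testing used CD133+ neurospheres from four GBM patients, seven concentrations, 48 h exposure and ATP-based viability; confirmation added three slower-growing patient lines.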
On the % scale 0 is the no-effect control and ±100 the full control effect.

Row | SMILES | activity, negative = cell killing [%]
1 | CCSc1ccc2c(c1)N(CCCN1CCN(C)CC1)c1ccccc1S2 | -10.8
2 | CC1CCCC(C)N1NC(=O)c1ccc(Cl)c(S(N)(=O)=O)c1 (configuration not stated) | -19.6
3 | COC1[C@@H](O[C@@H]2O[C@H](C)[C@@H](O[C@H]3C[C@@](C)(O)[C@H](OC(=O)CC(C)C)[C@H](C)O3)[C@H](N(C)C)[C@H]2O)[C@@H](CC=O)C[C@@H](C)[C@@H](O)/C=C/C=C/C[C@@H](C)OC(=O)C[C@H]1OC(C)=O (some centres not stated) | -1.06

Same assay, conditions: GBM patient neurospheres viability, ATP luminescence, 48 h; at 21.2 µM (top of the series); tumour line B

Row | SMILES | activity, negative = cell killing [%]
4 | OCCN1CCN(CC/C=C2/c3ccccc3Sc3ccc(Cl)cc32)CC1 | -19.4
5 | CCSc1ccc2c(c1)N(CCCN1CCN(C)CC1)c1ccccc1S2 | -0.856
6 | CC1CCCC(C)N1NC(=O)c1ccc(Cl)c(S(N)(=O)=O)c1 (configuration not stated) | -10.8
7 | COC1[C@@H](O[C@@H]2O[C@H](C)[C@@H](O[C@H]3C[C@@](C)(O)[C@H](OC(=O)CC(C)C)[C@H](C)O3)[C@H](N(C)C)[C@H]2O)[C@@H](CC=O)C[C@@H](C)[C@@H](O)/C=C/C=C/C[C@@H](C)OC(=O)C[C@H]1OC(C)=O (some centres not stated) | -12.1
